{"source": "PubChem BioAssay (NCATS)", "note": "Records with an inconclusive call do not appear. Unmarked numbers belong to inactive results. Activity calls are given as the source filed them. Calls come from the whole dose curve; as a rule, active = well fitted cell-killing curve with a large enough effect; inconclusive = small, poorly fitted or top-dose-only effect, or effect the other way; inactive = flat fitted curve, though single readings scatter. % is set by controls: 0 for no effect and ±100 for the full control effect; potency is the fitted concentration of half-maximal effect.", "data": [{"test_system": "Es-2", "experiment": "Primary qHTS to identify gynecologic anti-cancer compounds using libraries of approved drugs and bioactive compounds (AID 1345084); note: nearly all actives have a fitted effect of over 55% in size", "details": "Gynecologic cancer cell panel viability, ATPlite luminescence, 48 h; series mostly up to 57.5 µM; activity change, negative = cytotoxicity: at the top concentration", "summary_of_the_method": "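Measured: luminescence after ATPlite addition (15 min, RT). Exposure: 48 h, 37 C, 5% CO2.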", "values": [{"molecule": "CC(C)(C)c1nnc(NS(=O)(=O)c2ccc(N)cc2)s1", "activity change, negative = cytotoxicity": "15.8%"}, {"molecule": "N=C(N)N", "activity change, negative = cytotoxicity": "-7.55%"}, {"molecule": "Cc1ccc(C(=O)c2ccc(CC(=O)O)n2C)cc1", "activity change, negative = cytotoxicity": "-9.62%"}, {"molecule": "CCCCCCCC/C=C/C(=O)O", "activity change, negative = cytotoxicity": "-14%"}, {"molecule": "O=C(/C=C/c1ccccc1)NCCO", "activity change, negative = cytotoxicity": "-5.57%"}, {"molecule": "COc1cc2c3cc1Oc1cc(ccc1O)C[C@@H]1c4c(cc(OC)c(O)c4Oc4ccc(cc4)C[C@@H]3N(C)CC2)CC[N+]1(C)C", "activity change, negative = cytotoxicity": "17.5%"}, {"molecule": "O=C(O)Cc1ccc2c(c1)C(=O)c1ccccc1CO2", "activity change, negative = cytotoxicity": "1.09%"}, {"molecule": "O=C(Nc1ccc(C(=O)O)c(O)c1)c1ccccc1", "activity change, negative = cytotoxicity": "-21.5%"}, {"molecule": "CO[C@@]1(NC(=O)Cc2cccs2)C(=O)N2C(C(=O)O)=C(COC(N)=O)CS[C@@H]21", "activity change, negative = cytotoxicity": "2.03%"}, {"molecule": "Nc1ccc(O)c(C(=O)O)c1", "activity change, negative = cytotoxicity": "12.7%"}, {"molecule": "C=CCCCCCCCCC(=O)O", "activity change, negative = cytotoxicity": "-0.65%"}, {"molecule": "Nc1c(CC(=O)O)cccc1C(=O)c1ccc(Br)cc1", "activity change, negative = cytotoxicity": "11%"}, {"molecule": "O=C(OCc1ccccc1)c1ccccc1", "activity change, negative = cytotoxicity": "-1.31%"}, {"molecule": "CCCCCCCCCCCCOCCO", "activity change, negative = cytotoxicity": "12.2%"}, {"molecule": "CN(C)[C@@H]1C(=O)C(C(=O)NCN2CCCC2)=C(O)[C@@]2(O)C(=O)C3=C(O)c4c(O)cccc4[C@@](C)(O)C3C[C@@H]12", "note": "(stereo partly specified)", "activity change, negative = cytotoxicity": "-1.96%"}, {"molecule": "O=C(O)Cc1ccc(-c2ccccc2)cc1", "activity change, negative = cytotoxicity": "-4.77%"}, {"molecule": "Cc1c(Nc2ncccc2C(=O)O)cccc1C(F)(F)F", "activity change, negative = cytotoxicity": "-5.94%"}, {"molecule": "CC(C(=O)O)c1ccc2c(c1)[nH]c1ccc(Cl)cc12", "note": "(stereo unspecified)", "Potency": "inactive"}, {"molecule": "CCCOC(=O)c1ccc(O)cc1", "activity change, negative = cytotoxicity": "-10.1% [at 116 µM]"}, {"molecule": "CCCCCCCCCCCC(=O)[O][Sn]([CH2]CCC)([CH2]CCC)[O]C(=O)CCCCCCCCCCC", "activity change, negative = cytotoxicity": "-2.04%"}, {"molecule": "O=C(O)/C=C\\C(=O)O", "activity change, negative = cytotoxicity": "14.2%"}, {"molecule": "CCOC(=O)c1ccccc1O", "activity change, negative = cytotoxicity": "2.49%"}, {"molecule": "Cc1c(N)c(=O)n(-c2ccccc2)n1C", "activity change, negative = cytotoxicity": "5.53%"}, {"molecule": "C[N+]1(C)[C@@H]2CC(OC(=O)[C@H](CO)c3ccccc3)C[C@H]1[C@@H]1O[C@@H]12", "note": "(stereo partly specified)", "activity change, negative = cytotoxicity": "1.7%"}, {"molecule": "c1ccc2sc(SSc3nc4ccccc4s3)nc2c1", "activity change, negative = cytotoxicity": "-2.61% [at 25.3 µM]"}, {"molecule": "COc1cc(NC(C)CCCN)c2ncccc2c1", "note": "(stereo unspecified)", "activity change, negative = cytotoxicity": "-0.299%"}, {"molecule": "CCCC(=O)OC[C@@H](OC(=O)CCC)[C@@H](OC(=O)CCC)[C@H](Cn1c2nc(=O)[nH]c(=O)c-2nc2cc(C)c(C)cc21)OC(=O)CCC", "activity change, negative = cytotoxicity": "-3.93%"}, {"molecule": "CC(=O)c1ccc(OCC(=O)N2CCCCC2)cc1", "activity change, negative = cytotoxicity": "-5.98%"}, {"molecule": "CCOc1ccc2nc(S(N)(=O)=O)sc2c1", "activity change, negative = cytotoxicity": "-8.37%"}, {"molecule": "CN(C)CCn1nnnc1SCC1=C(C(=O)O)N2C(=O)[C@@H](NC(=O)Cc3csc(N)n3)[C@H]2SC1", "activity change, negative = cytotoxicity": "5.64%"}, {"molecule": "CCCCCCCCCCCCCCCC(=O)OC(C)C", "activity change, negative = cytotoxicity": "-1.46%"}, {"molecule": "CCCCCCCCCCCCCCCCCC(=O)O", "activity change, negative = cytotoxicity": "4.64%"}, {"molecule": "CNC(=O)c1c(I)c(NC(=O)CCCCC(=O)Nc2c(I)c(C(=O)O)c(I)c(C(=O)NC)c2I)c(I)c(C(=O)O)c1I", "activity change, negative = cytotoxicity": "-2.05%"}, {"molecule": "CCC1C(=O)OCC1Cc1cncn1C", "note": "(stereo unspecified)", "activity change, negative = cytotoxicity": "-5.3%"}, {"molecule": "Nc1ccc(C(=O)O)c(O)c1", "activity change, negative = cytotoxicity": "-4.02%"}, {"molecule": "[O-][n+]1ccccc1SSc1cccc[n+]1[O-]", "Potency": "1000 nM (active)"}]}]}
